Screening data (PubChem)
BH1578 lux ind = induces V. cholerae light production without autoinducers; V. cholerae BH1578 lux reporter, luminescence, 6 h; activation, % at 18.7 µM; 350,000 compounds, 0.16% hits; AID 588436; in the data active = activation mostly above about 9.7%, no sharp cut-off
Yp Topo-I inh = inhibitors of Yersinia pestis topoisomerase I; Y. pestis Topo-I cleavage product accumulation, plate reader; AID 504884; activity, % at 10 µM; 360,000 compounds, 0.064% hits; in the data active = activity above about 50%, passing the limit was not always enough
PrP UTR inh = inhibition of PrP 5' UTR reporter expression; cell-based PrP 5' UTR mRNA reporter, plate reader; inhibition, % (concentration not given with the values); 340,000 compounds, 0.35% hits; in the data active = inhibition above about 52%; note: 0 = median of the neutral control wells
TcdB inh = blocks C. difficile toxin B glycohydrolase activity; P18177; TcdB glycohydrolase enzymatic assay, plate reader; inhibition, % at 9.99 µM; 350,000 compounds, 0.24% hits; in the data active = inhibition above about 10%
Mtb UGM inh = Mtb UDP-galactopyranose mutase inhibition; purified UGM, fluorescence polarization probe displacement; inhibition, % at 10 µM; 320,000 compounds, 0.06% hits; AID 504406; in the data active = inhibition above about 10%, passing the limit was not always enough
Target sequence (P9WIQ1 whole entry, looked up): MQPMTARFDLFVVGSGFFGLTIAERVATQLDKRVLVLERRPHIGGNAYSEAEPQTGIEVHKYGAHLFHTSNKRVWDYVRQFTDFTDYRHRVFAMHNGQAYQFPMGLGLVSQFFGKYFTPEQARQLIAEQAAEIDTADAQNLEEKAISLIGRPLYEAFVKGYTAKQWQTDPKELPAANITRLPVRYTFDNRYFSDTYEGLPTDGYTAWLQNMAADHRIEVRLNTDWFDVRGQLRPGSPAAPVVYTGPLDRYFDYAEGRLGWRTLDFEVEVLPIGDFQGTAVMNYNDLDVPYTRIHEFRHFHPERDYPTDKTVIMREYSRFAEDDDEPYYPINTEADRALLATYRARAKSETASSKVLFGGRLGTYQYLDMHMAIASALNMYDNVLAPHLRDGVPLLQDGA
Starred values were filed as active, the others as inactive; i = inactive; . = no result shown; + = active, no number. An excerpt weighted towards active compounds, which were near 0.65% of everything screened.

SMILES	BH1578 lux ind	Yp Topo-I inh	PrP UTR inh	TcdB inh	Mtb UGM inh
CCNC(=O)[C@H]1[C@H](CO)[C@H]2Cn3c(ccc(-c4ccccc4)c3=O)[C@H]2N1CC	.	.	.	14.3*	.
COc1cc(OC)c(OC)cc1/C=C/c1ccnc2ccccc12	.	30.9	-4.6	18.7*	.
Cc1nn(CCOc2ccccc2)c(=O)n1-c1ccc(Cl)cc1	-3.3	0.6	-16.1	15.5*	-3.4
Cc1ccc(S(=O)(=O)Oc2ccccc2/C=C2/SC(=O)NC2=O)cc1	-0.6	5.6	-28.5	10.3*	2.6
O=C(COc1ccc2ccccc2c1)NNC(=O)c1cnccn1	i	-0.8	-14.3	.	2.3
Nc1nc(Nc2ccccc2)n[nH]1	-0.5	0.7	-3.6	12.9*	-2.6
Cc1ccc(C(=O)OCC(=O)Nc2ccc(N(C)C)cc2)cc1NC(=O)c1ccco1	-0.7	-3.0	-11.4	.	0.9
CCCCc1cn(C[C@H]2CC[C@@H]([C@@H]3CC[C@H](Cn4cc(CCCC)nn4)O3)O2)nn1	-0.6	5.1	-16.6	1.3	-0.4
COCC(=O)N1[C@@H](CO)[C@@H]2c3ccccc3N(C(=O)C3CC3)C[C@@H]21	.	.	.	0.4	.
COc1ccc2nccc(/C=C/c3ccnc4ccc(OC)cc34)c2c1	i	21.0	.	12.9*	-1.2
CN(C)c1ccc(N=Cc2nc(-c3ccccc3)oc2O)cc1	0.1	-5.4	19.7	.	14.8*
O=C(c1cn(-c2ccccc2)nc1-c1cccs1)N1CCN(c2ccccc2)CC1	-0.3	7.6	-7.0	.	-0.8
COC(=O)N(C)c1nc2ccccc2s1	i	-0.1	-40.4	.	4.2
OCC1CCCN(C(=S)Nc2ccc(Nc3ccccc3)cc2)C1 (stereo not given)	i	-1.4	-57.5	10.7*	0.3
O=C(C[C@@H]1CC[C@@H]2[C@H](COC[C@H](O)CN2C(=O)c2ccccn2)O1)NC1CCC1	.	.	.	12.3*	.
Cc1ccc(C(=O)NCCn2cc(SCC(=O)Nc3cc(C)on3)c3ccccc32)cc1	-0.2	5.2	8.8	15.1*	1.0
O=C(Nc1ncc([N+](=O)[O-])s1)c1ccc2c(c1)OCO2	-0.1	-2.2	68.9*	1.9	4.3
c1ccc(OCCSc2nnc3sc4ccccc4n23)cc1	i	-12.5	37.3	12.2*	2.5
Cc1cc(NC(=O)CSC2=Nc3ccccc3C3=NC(Cc4ccccc4)C(=O)N23)n[nH]1 (stereo not given)	25.8*	-0.3	-23.4	.	3.1
Cc1ccc(-c2ccc(/C=C(\C#N)C(=O)Nc3cc(C)nn3-c3ccccc3)o2)cc1	.	.	.	.	48.2*
O=C(OCC(=O)N1CCCCC1)c1ccccc1SCC(=O)N1CCCCC1	-2.7	12.3	-21.4	15.9*	2.3
COCC#Cc1ccc([C@@H]2[C@H](CO)N3C(=O)CN(C(=O)C4CCCC4)C[C@@H]23)cc1	.	.	.	-0.9	.
CN(C)c1ccc2nc3ccc(=O)cc-3sc2c1	i	+	.	-0.5	.
COc1ccc(OC)c(/C=C/c2ccnc3ccccc23)c1	i	35.9	-18.9	1.6	.
COc1cc(/C=N/NC(=O)C2COc3ccccc3O2)ccc1O (stereo not given)	i	2.0	-18.5	14.1*	1.2
SMILES	BH1578 lux ind	Yp Topo-I inh	PrP UTR inh	TcdB inh	Mtb UGM inh
COc1cc(C=NNC(=O)c2ccccc2-n2cccc2)ccc1O	i	-7.2	0.7	13.1*	1.4
COc1ccccc1NC(=O)N[C@@H]1CC[C@H](CCNS(=O)(=O)c2ccc(Cl)cc2)O[C@@H]1CO	.	.	.	-0.5	.
C[C@@H]1CCCCO[C@@H](CN(C)C(=O)CCC(F)(F)F)[C@@H](C)CN([C@@H](C)CO)C(=O)c2cc(NC(=O)c3ccccc3)ccc2O1	.	.	.	-17.2	.
Brc1ccc(/C=N/c2nc3ccccc3n2CCN2CCOCC2)cc1	-1.4	-4.4	-8.1	.	17.0*
CC=Cc1ccc2n(c1=O)C[C@H]1[C@H](CO)[C@@H](C(=O)NC3CCC3)[C@@H]2N1Cc1cccnc1 (mixture of isomers)	.	.	.	0.0	.
COc1ccc(C=NNC(=O)c2cc(C)oc2C)cc1O	-8.3	0.9	-105.2	10.0*	-0.3
O=C(CNS(=O)(=O)c1ccc([N+](=O)[O-])cc1)N/N=C\c1ccc(O)cc1	-1.2	3.3	2.2	13.6*	0.1
NC(=O)c1c(NC(=O)C2COc3ccccc3O2)sc2c1CCN(Cc1ccccc1)C2 (stereo not given)	0.0	-3.2	-32.6	0.7	19.3*
CCCCCCCCN1[C@@H](CC(=O)OCC)c2cc(C(F)(F)F)ccc2S1(=O)=O	i	70.2*	-5.8	1.8	-1.2
O=S(=O)(N[C@H]1CC[C@@H](CCn2cc(C3CC3)nn2)O[C@@H]1CO)c1ccc(F)cc1	.	.	.	0.1	.
CCCCCCNC(=O)c1c(O)c2cccc3c2n(c1=O)CCC3	16.7*	12.0	-12.7	.	0.8
COc1ccc(-c2cn3cc(C)ccc3n2)cc1F	-0.3	10.0	-0.9	20.2*	-0.6
Cc1cccc(C(=O)NCC(=O)NCC(c2cccs2)N2CCOCC2)c1 (stereo not given)	-0.7	6.1	-13.0	1.6	1.7
Cn1cnc(S(=O)(=O)N2CCCCN3[C@H](CO)[C@@H](c4ccc(C#CC5CCCC5)cc4)[C@H]3C2)c1	.	.	.	-18.6	.
COc1ccc2c3c([nH]c2c1)[C@H](CO)N(Cc1ccccc1F)CC31CCN(CC2CC2)CC1	.	.	.	-5.2	.
COCc1nnc(NS(=O)(=O)c2ccc(F)cc2)s1	-1.3	8.6	-19.1	1.6	5.0
O=C1NC(=O)C(=Cc2ccccc2[N+](=O)[O-])S1	i	62.0*	-20.3	1.8	.
N#CC1=C(N)Oc2c(oc(CO)cc2=O)C1c1ccsc1 (stereo not given)	-2.2	6.5	-19.5	.	-0.9
COc1cc(/C=N/NC(=Nc2ccc(C)cc2)c2nc3ccccc3s2)ccc1O	-0.4	-0.6	77.0*	.	-1.9
Cc1ccc(/C=C2\SC(=S)N(CCC(=O)NNC(=O)c3ccccc3O)C2=O)cc1	-0.3	7.9	-6.2	7.6	-3.2
CN(C)c1ccc(C(=O)OCC#CCSc2nnc(-c3cccc4ccccc34)o2)cc1	i	-9.5	-21.7	13.5*	-1.9
CCOC(=O)c1c(C)[nH]c(C)c1C(=O)COC(=O)/C=C/c1ccco1	1.4	-2.8	0.1	10.4*	-0.2
Cc1ccc(S(=O)(=O)N(C)C[C@@H]2Oc3cc(C#Cc4ccncc4)ccc3S(=O)(=O)N([C@@H](C)CO)C[C@@H]2C)cc1	.	.	.	0.4	.
CN(C)C(=O)c1ccc(-c2ccc3c(c2)[C@H]2[C@H](CCN2C(=O)C2CCC2)[C@@H](CO)N3C)cc1	.	.	.	0.6	.
Cc1cccc(-c2ccc([C@H]3[C@@H](CO)N4CCCCN(C(=O)NC(C)C)C[C@H]34)cc2)c1	.	.	.	0.7	.
COc1ccccc1-c1cn[nH]c1-c1ccc(O)cc1O	-1.3	3.0	-1.1	13.6*	0.5
COC(=O)c1sc2ncccc2c1OCc1cccc(Cl)c1	-0.3	-10.7	0.4	.	-0.8
O=C(NNc1ccc(-c2csnn2)cc1)c1ccccc1C(F)(F)F	-0.4	-3.3	-12.9	12.5*	-3.5
C[C@H](CO)N1C[C@H](C)[C@H](CN(C)Cc2ccc(C(F)(F)F)cc2)Oc2ccc(NC(=O)Cn3cnnn3)cc2CC1=O	.	.	.	0.5	.
